Laboratory results published in PubChem BioAssay (Tox21).
Where “and” joins values, the source holds several entries; their conditions need not be identical. Equal values may be shown once. Results filed as inconclusive are left out. Where a call stands in place of a potency, no number is given. Calls of active or inactive are those of the source. Calls come from the whole dose curve.

molecular target: Thyrotropin receptor (Homo sapiens) (UniProt P16473); experiment: qHTS assay to identify small molecule antagonists of the thyroid stimulating hormone receptor (TSHR) signaling pathway (AID 1259385); details: TSHR-HEK293 cAMP HTRF, TSH-stimulated antagonist mode; series mostly up to 92.4 µM; note: nearly all actives have a fitted effect of over 20% in size
Sequence (P16473 whole entry, looked up): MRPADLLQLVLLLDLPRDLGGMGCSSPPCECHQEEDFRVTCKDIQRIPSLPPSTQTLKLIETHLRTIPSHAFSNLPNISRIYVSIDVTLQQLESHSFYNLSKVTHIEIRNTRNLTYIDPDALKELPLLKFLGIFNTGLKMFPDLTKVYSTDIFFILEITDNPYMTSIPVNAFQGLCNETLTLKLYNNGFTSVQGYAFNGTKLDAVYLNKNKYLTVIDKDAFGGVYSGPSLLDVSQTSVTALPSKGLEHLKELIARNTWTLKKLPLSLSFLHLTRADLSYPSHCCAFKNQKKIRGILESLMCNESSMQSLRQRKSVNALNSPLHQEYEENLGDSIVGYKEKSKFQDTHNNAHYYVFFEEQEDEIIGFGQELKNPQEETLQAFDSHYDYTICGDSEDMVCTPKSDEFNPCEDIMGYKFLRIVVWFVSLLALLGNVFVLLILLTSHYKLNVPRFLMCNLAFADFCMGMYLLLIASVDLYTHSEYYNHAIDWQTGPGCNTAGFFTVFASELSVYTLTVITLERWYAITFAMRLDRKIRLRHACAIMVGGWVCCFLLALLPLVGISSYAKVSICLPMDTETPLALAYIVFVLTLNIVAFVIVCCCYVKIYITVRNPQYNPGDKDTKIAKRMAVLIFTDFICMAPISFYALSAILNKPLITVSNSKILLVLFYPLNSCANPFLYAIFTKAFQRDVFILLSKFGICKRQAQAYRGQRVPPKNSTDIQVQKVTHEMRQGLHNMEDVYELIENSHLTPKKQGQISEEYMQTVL
Description: U.S. Tox21 Program National Center for Advancing Translational Sciences [NCATS] NIH Chemical Genomics Center [NCGC] U.S. Environmental Protection Agency [EPA] National Institutes of Environmental Health Sciences [NIEHS] National Toxicology Program [NTP] U.S. Food and Drug Administration [FDA] Tox21 Assay Overview: TSHR is the receptor for thyrotropin (thyroid stimulating hormone or TSH), a member of the glycoprotein hormone family. TSH is released by the anterior pituitary gland and is the main regulator of thyroid gland growth and development. Upon binding circulating thyrotropin, a G-protein signal cascade activates adenylyl cyclase and […] cAMP concentration is increased. cAMP is a key second messenger involved extensively in cellular signal transduction pathways associated with the majority of G-protein coupled receptors (GPCRs). The activation of these GPCRs by neurotransmitters, lipids, nucleotides, peptides and hormones results in the activation or the inhibition of plasma membrane-bound adenylate cyclase through heterotrimeric G-proteins. A cell-based TSHR assay can be used to screen chemical compounds that modulate TSHR either in agonist or antagonist mode.
Tox21 Assay Protocol Summary: TSHR-Hek293 cells were dispensed at 800 cells/4uL/well in 1536-well white plates using a Multidrop dispenser. After the assay plates were incubated at a 37C/5% CO2 incubator for 18 hrs, 23 nL of compounds dissolved in DMSO, positive controls or DMSO only was transferred to the assay plate by a pin tool, followed by 1 ul medium containing Ro20-1724. For the antagonist mode screening, 1 uL of TSH was added on the top of the cell/compound mixtures to achieve a final agonist concentration of 1.5 ng/mL. After 30 min of incubation at room temperature, 2.5 ul/well of cAMP-d2 and 2.5 ul/well of anti-cAMP-cryptate were added respectively into the assay plates using a Flying Reagent Dispenser. The plates were incubated at room temperature for 1 hr. The fluorescence intensity in the plates was measured using an Envision plate reader. Each test compound was measured at 15 concentrations and in triplicates.
Potency is the fitted concentration of half-maximal effect.

Row | SMILES | Potency
1 | CC(O)(P(=O)(O)O)P(=O)(O)O | inactive
2 | NC(=O)n1c(O)c(C(=O)c2cccs2)c2cc(Cl)ccc21 | inactive
3 | Cc1cn([C@H]2C=C[C@@H](CO)O2)c(=O)[nH]c1=O | inactive
4 | CCCCCCc1ccc(O)cc1O | inactive
5 | CN1CCc2cccc3c2[C@H]1Cc1ccc(O)c(O)c1-3 | inactive
6 | O=C1NS(=O)(=O)c2ccccc21 | inactive
7 | C=C1CC[C@H](O)C/C1=C\C=C1/CCC[C@]2(C)[C@@H]([C@H](C)CCCC(C)C)CC[C@@H]12 | inactive
8 | CCCC[P+](CCCC)(CCCC)CCCC | inactive
9 | Cc1ncc([N+](=O)[O-])n1CCO | inactive
10 | CCCCCCCCCCCC[N+](C)(C)Cc1ccccc1 | inactive
11 | CCOc1ccc(NC(C)=O)cc1 | inactive
12 | NC(=O)c1cccnc1 | inactive
13 | O=C1OC2(c3ccccc31)c1cc(Br)c(O)c(Br)c1Oc1c2cc(Br)c(O)c1Br | 24.7 µM (active) and 21.1 µM (active)
14 | CN(C)C(=S)SC(=S)N(C)C | inactive
15 | CN(C)CCOC(c1ccccc1)c1ccccc1 | inactive
16 | CN1[C@@H]2CC(OC(=O)[C@H](CO)c3ccccc3)C[C@H]1[C@@H]1O[C@@H]12 (stereo not given in full) | inactive
17 | C1CCC(C(CC2CCCCN2)C2CCCCC2)CC1 (stereo not given) | 33.5 µM (active)
18 | Cc1cccc(C)c1 | inactive
19 | Cc1ncc([N+](=O)[O-])n1C | inactive
20 | CC(=O)CCC(=O)O | inactive

Row | SMILES | Potency
21 | Oc1ccccc1 | inactive
22 | O=C(Nc1ncc([N+](=O)[O-])s1)c1cccs1 | inactive
23 | CN(C)C(=O)Nc1ccc(Cl)c(Cl)c1 | inactive
24 | CC12CCC(CC1)C(C)(C)O2 | inactive
25 | F[B-](F)(F)F | inactive
26 | CCN(CC)C(=O)c1cccc(C)c1 | inactive
27 | COc1ccc2c(c1)c(CC(=O)O)c(C)n2C(=O)c1ccc(Cl)cc1 | inactive
28 | O=C1O[C@H]([C@@H](O)CO)C(O)=C1O | inactive
29 | CS(=O)(=O)OCCCCOS(C)(=O)=O | inactive
30 | CN[C@H]1CC[C@@H](c2ccc(Cl)c(Cl)c2)c2ccccc21 | inactive
31 | Nc1ccc(S(N)(=O)=O)cc1 | inactive
32 | O=C(O)c1ccccc1 | inactive
33 | CC/C(=C(\c1ccccc1)c1ccc(OCCN(C)C)cc1)c1ccccc1 | 61.5 µM (active) and 21.1 µM (active)
34 | CNNCc1ccc(C(=O)NC(C)C)cc1 | inactive
35 | COc1ccc2cc(S(=O)(=O)N[C@H](CC(=O)N[C@H](Cc3ccc(CN4[C@H](C)CCC[C@@H]4C)cc3)C(=O)N(C)C(C)C)c3ccc4c(c3)OCO4)ccc2c1 | 57.9 µM (active)
36 | O=c1[nH]cnc2c1ncn2[C@H]1CC[C@@H](CO)O1 | inactive
37 | C/C=C/C=C/C(=O)O | inactive
38 | CCOC(N)=O | inactive
39 | CC(=O)C(=O)O | inactive
40 | CN(N=O)C(=O)N[C@@H]1[C@@H](O)[C@H](O)[C@@H](CO)O[C@@H]1O | inactive
